Results: PubChem BioAssay (EPA / NIEHS)
Activity calls are given as the source filed them. How the source made its calls: active means hit-call score of the fitted dose curve at least 0.9, where 1 is the maximum; inactive means score below 0.9.

Experiments:
Details in all cases: mRNA level, 48 h; actives raise or lower the signal
[1] = read-out: Keratin 19 (KRT19), KRT19 (gene 3880); assay: LTEA_HepaRG_KRT19: Life Technologies and Expression Analysis (LTEA) Assay for Keratin 19 (KRT19) using HepaRG (AID 2283512)
Method in brief: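 Differentiated HepaRG cells in serum-free induction medium, exposed 48 h in duplicate to 8 half-log concentrations up to 100 uM in 0.5% DMSO. KRT19 mRNA by qRT-PCR, normalized to ACTB, GAPDH, POLR2A; bidirectional fit vs DMSO.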

[2] = read-out: JUN Transcription Factor, JUN (gene 3725); assay: LTEA_HepaRG_JUN: Life Technologies and Expression Analysis (LTEA) Assay for JUN Transcription Factor using HepaRG (AID 2283513)
Method in brief: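 Read-out is JUN transcript level by TaqMan qRT-PCR, normalized to ACTB, GAPDH and POLR2A, after 48 h chemical treatment of HepaRG cells. Concentration-response spanned eight half-log points up to 100 uM in 0.5% DMSO.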

[3] = read-out: Lipase C (LIPC), LIPC (gene 3990); assay: LTEA_HepaRG_LIPC: Life Technologies and Expression Analysis (LTEA) Assay for Lipase C (LIPC) using HepaRG (AID 2283514)
Method in brief: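 LIPC expression was quantified by qRT-PCR against three housekeeping genes (ACTB, GAPDH, POLR2A). Differentiated human HepaRG cells received eight half-log doses (top 100 uM, 0.5% DMSO) in duplicate for 48 h; fitting bidirectional relative to DMSO.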

[4] = read-out: Lipoprotein lipase (LPL), LPL (gene 4023); assay: LTEA_HepaRG_LPL: Life Technologies and Expression Analysis (LTEA) Assay for Lipoprotein lipase (LPL) using HepaRG (AID 2283515)
Method in brief: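 LPL transcript levels quantified by TaqMan qRT-PCR against three housekeeping genes after 48 h chemical treatment of HepaRG cells. Eight-point half-log series from 100 uM in 0.5% DMSO, tested in duplicate; bidirectional fitting versus vehicle.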

[5] = read-out: MicroRNA 122 (MIR122), gene 406906; assay: LTEA_HepaRG_MIR122: Life Technologies and Expression Analysis (LTEA) Assay for MicroRNA 122 (MIR122) using HepaRG (AID 2283516); further: the transcript read is the microRNA miR-122
Method in brief: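 Human liver HepaRG cultures receive test chemicals for 48 h at eight half-log concentrations from 100 uM. Expression is quantified by qRT-PCR with ACTB/GAPDH/POLR2A normalization and fitted bidirectionally against 0.5% DMSO.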

[6] = read-out: matrix metalloproteinase-10 (MMP10), MMP10 (gene 4319); assay: LTEA_HepaRG_MMP10: Life Technologies and Expression Analysis (LTEA) Assay for matrix metalloproteinase-10 (MMP10) using HepaRG (AID 2283517)
Method in brief: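 Expression measured by TaqMan qRT-PCR with ACTB/GAPDH/POLR2A normalisation after 48 h chemical exposure of HepaRG cells. Eight half-log concentrations, top 100 uM, 0.5% DMSO vehicle, duplicates; gain or loss fitted against vehicle.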

MYC, MYC (gene 4609) = assay: LTEA_HepaRG_MYC: Life Technologies and Expression Analysis (LTEA) Assay for MYC using HepaRG (AID 2283518)
Method in brief: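 Differentiated HepaRG cells exposed 48 h in serum-free induction medium to 8 concentrations (top 100 uM, half-log steps; 0.5% DMSO), duplicate. MYC mRNA measured by Fluidigm qRT-PCR, normalized to ACTB, GAPDH, POLR2A; bidirectional fit versus DMSO.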

[7] = read-out: matrix metalloproteinase-3 (MMP3), MMP3 (gene 4314); assay: LTEA_HepaRG_MMP3: Life Technologies and Expression Analysis (LTEA) Assay for matrix metalloproteinase-3 (MMP3) using HepaRG (AID 2283519)
Method in brief: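 Fluidigm-based TaqMan qRT-PCR, normalized to ACTB, GAPDH and POLR2A and fitted bidirectionally versus 0.5% DMSO, measured transcript levels. Treatment: duplicate 48 h exposures of HepaRG cells, ~100,000/well, to eight half-log concentrations topping at 100 uM.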

[8] = read-out: Paternally Expressed 10 (PEG10), PEG10 (gene 23089); assay: LTEA_HepaRG_PEG10: Life Technologies and Expression Analysis (LTEA) Assay for Paternally Expressed 10 (PEG10) using HepaRG (AID 2283520)
Method in brief: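 Human HepaRG cultures are dosed for 48 h across an eight-point half-log series starting at 100 uM, with 0.5% DMSO as vehicle and baseline. Gain or loss of PEG10 transcript is measured by qRT-PCR and fitted in both directions.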

[9] = read-out: Nuclear factor NF-kappa-B p105 subunit (Homo sapiens) (UniProt P19838); assay: LTEA_HepaRG_NFKB1: Life Technologies and Expression Analysis (LTEA) Assay for Nuclear Factor Kappa B Subunit 1 (NFKB1) using HepaRG (AID 2283521)
Method in brief: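 NFKB1 transcript was measured by TaqMan qRT-PCR on Fluidigm arrays, normalised to three housekeeping genes and fitted in both directions against 0.5% DMSO. HepaRG cells were dosed in duplicate for 48 h in serum-free induction medium, eight half-log steps from 100 uM.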

[10] = read-out: Protein phosphatase 2A (PPP2R4), PTPA (gene 5524); assay: LTEA_HepaRG_PPP2R4: Life Technologies and Expression Analysis (LTEA) Assay for Protein phosphatase 2A (PPP2R4) using HepaRG (AID 2283522)
Method in brief: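 Cells were plated, cultured 48 h, switched to serum-free induction medium, then dosed for 48 h (8 points, max 100 uM, 0.5% DMSO). RNA was isolated and PPP2R4 expression measured by TaqMan qRT-PCR.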

[11] = read-out: Phosphatase and tensin (PTEN), PTEN (gene 5728); assay: LTEA_HepaRG_PTEN: Life Technologies and Expression Analysis (LTEA) Assay for Phosphatase and tensin (PTEN) using HepaRG (AID 2283523)
Method in brief: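 Read-out: TaqMan qRT-PCR of PTEN transcript, normalized to three housekeeping genes, fitted in both directions against 0.5% DMSO. Differentiated human HepaRG cultures received chemicals for 48 h, eight-point half-log series topping at 100 uM.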

[12] = read-out: solute carrier (SLC22A1), SLC22A1 (gene 6580); assay: LTEA_HepaRG_SLC22A1: Life Technologies and Expression Analysis (LTEA) Assay for solute carrier (SLC22A1) using HepaRG (AID 2283524)
Method in brief: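 Transcript level of SLC22A1 quantified by qRT-PCR (normalized to three housekeeping genes) after 48 h chemical exposure of HepaRG cells, eight concentrations up to 100 µM, half-log steps, 0.5% DMSO vehicle. Gain or loss relative to DMSO fitted bidirectionally.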

[13] = read-out: Pyruvate Dehydrogenase Kinase 4 (PDK4), PDK4 (gene 5166); assay: LTEA_HepaRG_PDK4: Life Technologies and Expression Analysis (LTEA) Assay for Pyruvate Dehydrogenase Kinase 4 (PDK4) using HepaRG (AID 2283525)
Method in brief: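 Readout is qRT-PCR of PDK4 transcript, normalized to three housekeeping genes, with bidirectional fitting against 0.5% DMSO vehicle. Differentiated HepaRG cells were treated 48 h in serum-free induction medium, duplicate wells, eight-point half-log series topping at 100 uM.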

[14] = read-out: NAD(P)H dehydrogenase [quinone] 1 (NQO1), NQO1 (gene 1728); assay: LTEA_HepaRG_NQO1: Life Technologies and Expression Analysis (LTEA) Assay for NAD(P)H dehydrogenase [quinone] 1 (NQO1) using HepaRG (AID 2283526)
Method in brief: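 Transcript induction or suppression is quantified by qRT-PCR in human HepaRG liver cells dosed for 48 hours. Eight half-log concentrations topping at 100 uM are used, with 0.5% DMSO as vehicle and baseline.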

[15] = read-out: Nuclear factor erythroid 2-related factor 2 (Homo sapiens) (UniProt Q16236); assay: LTEA_HepaRG_NFE2L2: Life Technologies and Expression Analysis (LTEA) Assay for Nuclear factor erythroid 2-related factor 2 (NFE2L2) Transcription Factor using HepaRG (AID 2283527)
Method in brief: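 NFE2L2 transcript level was read by qRT-PCR (housekeeping ACTB/GAPDH/POLR2A normalisation) after 48 h chemical treatment of HepaRG in serum-free induction medium. Duplicate 8-point half-log curves, top 100 uM, 0.5% DMSO vehicle; up- or down-regulation fitted against vehicle.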

[16] = read-out: succinate dehydrogenase complex iron sulfur subunit B (SDHB), SDHB (gene 6390); assay: LTEA_HepaRG_SDHB: Life Technologies and Expression Analysis (LTEA) Assay for succinate dehydrogenase complex iron sulfur subunit B (SDHB) using HepaRG (AID 2283528)
Method in brief: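 SDHB transcript level read by TaqMan qRT-PCR, housekeeping-normalised (ACTB, GAPDH, POLR2A), after 48 h chemical treatment of plated HepaRG cells; eight concentrations top 100 uM, half-log steps, 0.5% DMSO, duplicates; fitted both directions against DMSO.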

[17] = read-out: Signal transducer and activator of transcription 3 (Homo sapiens) (UniProt P40763); assay: LTEA_HepaRG_STAT3: Life Technologies and Expression Analysis (LTEA) Assay for Signal transducer and activator of transcription (STAT3) using HepaRG (AID 2283529)
Method in brief: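 STAT3 transcript quantified by qRT-PCR against three housekeeping genes (ACTB, GAPDH, POLR2A), fitted both directions relative to DMSO. HepaRG cultures exposed 48 h to eight half-log concentrations, top 100 uM, 0.5% DMSO, serum-free induction medium.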

[18] = read-out: solute carrier (SLCO1B1), SLCO1B1 (gene 10599); assay: LTEA_HepaRG_SLCO1B1: Life Technologies and Expression Analysis (LTEA) Assay for solute carrier (SLCO1B1) using HepaRG (AID 2283530)
Method in brief: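 Differentiated human HepaRG cells were exposed for 48 h in serum-free induction medium to eight half-log concentrations, top 100 uM, in 0.5% DMSO. SLCO1B1 mRNA was measured by qRT-PCR, normalized to ACTB, GAPDH and POLR2A, and fitted bidirectionally against DMSO.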

[19] = read-out: sulfotransferase 2A1 (SULT2A1), SULT2A1 (gene 6822); assay: LTEA_HepaRG_SULT2A1: Life Technologies and Expression Analysis (LTEA) Assay for sulfotransferase 2A1 (SULT2A1) using HepaRG (AID 2283531)
Method in brief: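 HepaRG human liver cells, 48 h exposure in serum-free induction medium to 8 half-log concentrations topping at 100 µM (0.5% DMSO), duplicate wells. SULT2A1 mRNA measured by TaqMan qRT-PCR, normalized to ACTB/GAPDH/POLR2A; bidirectional fit against DMSO.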

Measured: outcome

Nuclear factor NF-kappa-B p105 subunit (Homo sapiens), sequence (P19838 whole entry, looked up): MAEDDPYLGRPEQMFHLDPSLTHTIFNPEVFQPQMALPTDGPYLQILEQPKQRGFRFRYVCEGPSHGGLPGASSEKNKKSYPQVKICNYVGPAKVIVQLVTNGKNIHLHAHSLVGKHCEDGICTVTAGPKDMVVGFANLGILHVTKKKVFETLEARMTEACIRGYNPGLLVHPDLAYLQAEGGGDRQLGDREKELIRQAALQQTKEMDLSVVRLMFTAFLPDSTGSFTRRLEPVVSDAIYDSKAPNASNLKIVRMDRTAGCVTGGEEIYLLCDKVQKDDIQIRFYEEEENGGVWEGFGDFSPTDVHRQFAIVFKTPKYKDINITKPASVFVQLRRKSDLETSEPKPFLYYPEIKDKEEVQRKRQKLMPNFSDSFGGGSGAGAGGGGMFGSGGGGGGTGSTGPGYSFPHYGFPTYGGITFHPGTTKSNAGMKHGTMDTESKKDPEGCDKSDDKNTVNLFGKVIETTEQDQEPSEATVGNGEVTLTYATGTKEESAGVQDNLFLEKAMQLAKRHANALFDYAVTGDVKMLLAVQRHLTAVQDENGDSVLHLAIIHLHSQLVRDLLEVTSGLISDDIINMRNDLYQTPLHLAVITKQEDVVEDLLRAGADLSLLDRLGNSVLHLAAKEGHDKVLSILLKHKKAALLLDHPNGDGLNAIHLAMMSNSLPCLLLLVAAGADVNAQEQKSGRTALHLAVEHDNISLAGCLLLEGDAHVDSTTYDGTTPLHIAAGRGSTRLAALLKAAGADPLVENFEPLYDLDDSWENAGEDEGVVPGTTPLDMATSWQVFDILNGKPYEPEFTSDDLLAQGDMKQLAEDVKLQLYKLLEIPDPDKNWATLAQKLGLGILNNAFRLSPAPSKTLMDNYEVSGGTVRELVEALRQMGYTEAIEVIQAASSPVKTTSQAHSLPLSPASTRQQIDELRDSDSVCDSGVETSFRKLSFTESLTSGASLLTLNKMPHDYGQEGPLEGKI
Signal transducer and activator of transcription 3 (Homo sapiens), sequence (P40763 whole entry, looked up): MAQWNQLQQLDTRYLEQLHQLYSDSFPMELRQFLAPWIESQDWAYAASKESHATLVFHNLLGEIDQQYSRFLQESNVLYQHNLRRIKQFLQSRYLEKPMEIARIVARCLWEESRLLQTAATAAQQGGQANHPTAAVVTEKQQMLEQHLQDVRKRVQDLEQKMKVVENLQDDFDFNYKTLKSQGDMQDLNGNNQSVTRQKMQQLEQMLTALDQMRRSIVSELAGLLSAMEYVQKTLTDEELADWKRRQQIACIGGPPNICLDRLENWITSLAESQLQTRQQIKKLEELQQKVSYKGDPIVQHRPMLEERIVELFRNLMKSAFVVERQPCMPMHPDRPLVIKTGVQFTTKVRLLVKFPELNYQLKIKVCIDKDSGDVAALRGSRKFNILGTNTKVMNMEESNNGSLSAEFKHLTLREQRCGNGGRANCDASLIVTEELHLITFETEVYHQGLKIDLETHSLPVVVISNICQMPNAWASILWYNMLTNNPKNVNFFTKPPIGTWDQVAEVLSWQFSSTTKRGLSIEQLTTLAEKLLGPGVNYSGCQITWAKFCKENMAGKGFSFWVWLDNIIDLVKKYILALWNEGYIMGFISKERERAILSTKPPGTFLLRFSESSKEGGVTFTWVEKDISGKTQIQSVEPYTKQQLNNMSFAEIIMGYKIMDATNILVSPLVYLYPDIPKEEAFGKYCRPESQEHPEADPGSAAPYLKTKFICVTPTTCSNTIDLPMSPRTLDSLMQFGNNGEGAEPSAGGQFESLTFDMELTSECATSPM
Nuclear factor erythroid 2-related factor 2 (Homo sapiens), sequence (Q16236 whole entry, looked up): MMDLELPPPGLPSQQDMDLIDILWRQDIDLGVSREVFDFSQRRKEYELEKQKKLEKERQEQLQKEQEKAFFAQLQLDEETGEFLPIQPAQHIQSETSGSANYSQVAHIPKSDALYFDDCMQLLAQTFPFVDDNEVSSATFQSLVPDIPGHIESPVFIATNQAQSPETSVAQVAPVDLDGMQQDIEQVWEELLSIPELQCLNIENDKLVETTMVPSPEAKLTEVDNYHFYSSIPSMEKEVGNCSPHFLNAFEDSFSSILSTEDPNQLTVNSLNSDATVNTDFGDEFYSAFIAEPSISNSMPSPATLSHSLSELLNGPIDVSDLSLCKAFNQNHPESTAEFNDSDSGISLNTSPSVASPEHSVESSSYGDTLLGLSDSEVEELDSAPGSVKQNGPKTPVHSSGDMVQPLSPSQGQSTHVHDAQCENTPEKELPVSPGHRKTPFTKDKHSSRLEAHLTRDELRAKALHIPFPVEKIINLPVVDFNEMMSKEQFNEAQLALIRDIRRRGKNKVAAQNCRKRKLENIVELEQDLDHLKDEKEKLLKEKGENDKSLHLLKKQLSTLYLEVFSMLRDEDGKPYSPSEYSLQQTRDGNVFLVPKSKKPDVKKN

O=C(O)c1ccc([N+](=O)[O-])cc1
inactive: all assays above
